Laboratory results taken from PubChem BioAssay (NCI).
This is part of a sample that, as a whole, favours compounds with a hit. Of some 83,000 tested, about 20% had one in any assay.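 How to read the values: 0–100, growth inhibition (40 = 60% inhibited); 0, no net growth; -100 to 0, cell death (-40 = 40% of starting cells died; -100 = all dead).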 Values without a mark were called inactive. The source made the active and inactive calls. The calls were made as follows: active = growth percent below 10; inactive = the rest.

Key:
Assay in all cases: NCI-60 one-dose screen, 48 h (100 = growth as untreated, 0 = no growth, -100 = all killed)
Settings in all cases: 10 µM
HCT-15 colon = tested on: HCT-15 colon
HT29 colon = tested on: HT29 colon
SNB-75 CNS = tested on: SNB-75 CNS
U251 CNS = tested on: U251 CNS
PC-3 prostate = tested on: PC-3 prostate
SK-MEL-5 melanoma = tested on: SK-MEL-5 melanoma
UACC-62 melanoma = tested on: UACC-62 melanoma
LOX IMVI melanoma = tested on: LOX IMVI melanoma
SK-MEL-28 melanoma = tested on: SK-MEL-28 melanoma
SK-MEL-2 melanoma = tested on: SK-MEL-2 melanoma
EKVX NSCLC = tested on: EKVX NSCLC
SN12C renal = tested on: SN12C renal
UO-31 renal = tested on: UO-31 renal
TK-10 renal = tested on: TK-10 renal
ACHN renal = tested on: ACHN renal
CAKI-1 renal = tested on: CAKI-1 renal
A498 renal = tested on: A498 renal
CCRF-CEM leukemia = tested on: CCRF-CEM leukemia
SNB-19 CNS = tested on: SNB-19 CNS
MOLT-4 leukemia = tested on: MOLT-4 leukemia

SMILES	growth (HCT-15 colon)	growth (HT29 colon)	growth (SNB-75 CNS)	growth (U251 CNS)	growth (PC-3 prostate)	growth (SK-MEL-5 melanoma)	growth (UACC-62 melanoma)	growth (LOX IMVI melanoma)	growth (SK-MEL-28 melanoma)	growth (SK-MEL-2 melanoma)	growth (EKVX NSCLC)	growth (SN12C renal)	growth (UO-31 renal)	growth (TK-10 renal)	growth (ACHN renal)	growth (CAKI-1 renal)	growth (A498 renal)	growth (CCRF-CEM leukemia)	growth (SNB-19 CNS)	growth (MOLT-4 leukemia)
C#Cc1ccc(S(=O)(=O)Nc2cccc(-c3csc(NC(C)=O)n3)c2)cc1	67.1%	71.4%	60.4%	81.8%	62.3%	43.2%	48.7%	54.6%	89.4%	81.5%	57.9%	79%	-81.1% (active)	81.7%	82.6%	65.3%	96%	49.5%		
COc1ccccc1[C@H]1C(C(=O)c2ccc(O)cc2)C2(N[C@@H]1c1ccccc1)C(=O)Nc1ccc(Br)cc12 (some centres undefined)	34.4%	-9.98% (active)	41%		23.2%	26.4%	38.1%	-39.3% (active)	60%	32.1%	30%	25%	27.9%	51%	31.9%	18.7%	37.4%	22%	49.3%	-9.09% (active)
CN1CCc2c(sc3ncnc(N/N=C/c4cn(-c5ccccc5)nc4-c4ccc(Br)cc4)c23)C1	27.4%	16.5%	88.8%		20.8%	50%	67.3%		68.9%	58.3%		13.9%		92.3%	65.6%	84.1%		15.7%	62.4%	2.95% (active)
O=C(NO)c1ccc(Cn2ccc3c(Nc4ccccc4)ncnc32)cc1	-55.5% (active)	8.25% (active)	44.3%		15%	-67.2% (active)	-49.3% (active)	-91.9% (active)	5.83% (active)	8.71% (active)	23.6%	17.6%	9.48% (active)	2.65% (active)	1.86% (active)	10.7%		18.2%	-30.4% (active)	7.84% (active)
CN(C(=O)c1ccc(C(C)(C)C)cc1)c1sc2c(c1C#N)CCC(=O)C2	-68.6% (active)	113%	98%		2.52% (active)	-69.7% (active)	-43.7% (active)	-71.5% (active)	60.3%	97.7%	68.9%	17.1%	-98.5% (active)	23%	-45.8% (active)	36.9%	97.6%		8.17% (active)	29.8%
COc1cccc(-c2ccc(/C=N/NC(=O)c3[nH]c4ccc(Br)cc4c3-c3ccccc3)o2)c1	1.34% (active)	-9.03% (active)	31%		20.2%	-0.615% (active)	28.8%	12.3%	42.5%	19.2%	50.1%	5.67% (active)	39.2%	70.4%	22.3%	26%	72.5%		40.3%	1.31% (active)
CC(=O)c1ccc(NC(=O)NCn2c(=O)[nH]c3ccccc3c2=O)cc1	101%	105%	99.9%	86.7%	86.9%	96.8%	81.1%	92.8%	103%	106%	92.5%	94.2%	73.7%	105%	99.2%	91.2%	98.1%	91.6%		
Cc1cc(=O)oc2cc(OCCCCOc3ccc(/C=C/C(=O)Nc4cccc(Cl)c4)cc3)ccc12	60.3%	86.4%	87.7%		91.2%	60.6%	75.3%	64.4%	86.8%	86.9%	71.3%	73.8%	84.9%	66.2%	81.4%	73.2%			74.7%	80.6%
COC[C@@H](CC(C)C)N=C1NC(=O)/C(=C/c2ccc3ncsc3c2)N1	1.92% (active)	-14.7% (active)	-4.85% (active)		30.9%	-12.1% (active)	1.43% (active)	0.514% (active)	0.97% (active)	-70.7% (active)	17.8%	13.6%	-12.7% (active)	27.8%	6.22% (active)	4.39% (active)	-7.78% (active)		11.5%	11.1%
O=C(NCCCCC(c1ccc(F)cc1)c1ccc(F)cc1)NCCCc1cccnc1	14%	14.4%	53%		11.5%	-90.5% (active)	41.6%	42.5%	20.8%	-1.41% (active)	27.4%	23.9%	26.2%		37.5%	29.8%	84.2%	-25.4% (active)	24.5%	
NS(=O)(=O)c1ccc(NC(=O)CSc2ccc(-c3ccccc3)nn2)c(Br)c1	86.7%	99.2%	14.2%		51.9%	85.7%	59.2%		94.7%	95.8%	70.1%	57.4%	75.1%	118%	54.2%	84.5%	120%	89.9%	42.9%	95.6%
COc1ccc(C(=O)NC(=S)N2CCN(c3ncnc4c3cnn4-c3ccccc3)CC2)cc1	42.7%	80.5%	31.7%		59%	71.6%	40.8%	62.3%	50%	57.6%	81.4%	46%	69%	101%	64.3%	28.1%	115%		10.2%	58.2%
CC(=O)NCC1=C(C)C=C2C(=O)[C@](C)(O)C3(CC3)C(C)=C21	-20% (active)	-20.4% (active)	-74.5% (active)	-13.2% (active)	2.77% (active)	-84.7% (active)	-91% (active)	-49.3% (active)	-93.3% (active)	-74.7% (active)	-26.1% (active)	-74.7% (active)	-32.2% (active)	-6.87% (active)	-37.4% (active)	-31.6% (active)	-70.4% (active)	51.9%		
Cc1noc2c(Cc3ccccc3)nn(CC(=O)N/N=C/c3ccc(F)cc3)c(=O)c12	94.1%	94.8%	9.02% (active)		65.6%	76%	94%	36.3%	90.4%	73.7%	70.8%	25.6%	5.87% (active)	59.2%	9.34% (active)	33.2%	-20% (active)	100%	32.4%	106%
CCCn1c(=O)c2[nH]c(-c3ccc(OCc4nc5ccccc5[nH]4)cc3)nc2n(CCC)c1=O	63.2%	61.2%	34.9%		77.3%	44.6%	35.5%	-2.38% (active)	102%	81.6%		2.85% (active)	35.7%	17.4%	32.4%	39.1%	-10.5% (active)	87.8%	37.1%	70.7%
CC1(c2ccccc2)NC(=O)N(CC(=O)Nc2ccc(C(=O)/C=C/c3ccc(Cl)cc3)cc2)C1=O (centres undefined)	-61.4% (active)	-46.9% (active)	37.5%		9.23% (active)	-60.9% (active)	1.17% (active)	-100% (active)	15.8%	34%	30.3%	19.4%	22.7%	67.9%	13.4%	21.4%	76.7%	7.4% (active)	30.9%	-4.5% (active)
O=C1Nc2cc(Cl)ccc2/C1=C/c1cccc(OCc2ccccc2)c1	-24.8% (active)	-43.8% (active)	16.8%		6.84% (active)	-98% (active)	-32.6% (active)	-82.6% (active)	4.09% (active)	-31.8% (active)	11.3%	-26.7% (active)		33.6%	9.76% (active)	9.35% (active)	49.9%	0.155% (active)	0.636% (active)	5.59% (active)
